Laboratory results from ChEMBL document CHEMBL1961873, “Compounds: GSK PKIS; Assays: Nanosyn kinase panel” (2012).

Key:
[1] = target: MAP/microtubule affinity-regulating kinase 3 (Homo sapiens) (UniProt P27448); conditions: at 1 µM;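 note: reported values are averaged percent inhibition of MARK3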
[2] = target: T1, MAP/microtubule affinity-regulating kinase 4 (Homo sapiens) (UniProt Q96L34); conditions: at 0.1 µM
T1 sequence (whole entry): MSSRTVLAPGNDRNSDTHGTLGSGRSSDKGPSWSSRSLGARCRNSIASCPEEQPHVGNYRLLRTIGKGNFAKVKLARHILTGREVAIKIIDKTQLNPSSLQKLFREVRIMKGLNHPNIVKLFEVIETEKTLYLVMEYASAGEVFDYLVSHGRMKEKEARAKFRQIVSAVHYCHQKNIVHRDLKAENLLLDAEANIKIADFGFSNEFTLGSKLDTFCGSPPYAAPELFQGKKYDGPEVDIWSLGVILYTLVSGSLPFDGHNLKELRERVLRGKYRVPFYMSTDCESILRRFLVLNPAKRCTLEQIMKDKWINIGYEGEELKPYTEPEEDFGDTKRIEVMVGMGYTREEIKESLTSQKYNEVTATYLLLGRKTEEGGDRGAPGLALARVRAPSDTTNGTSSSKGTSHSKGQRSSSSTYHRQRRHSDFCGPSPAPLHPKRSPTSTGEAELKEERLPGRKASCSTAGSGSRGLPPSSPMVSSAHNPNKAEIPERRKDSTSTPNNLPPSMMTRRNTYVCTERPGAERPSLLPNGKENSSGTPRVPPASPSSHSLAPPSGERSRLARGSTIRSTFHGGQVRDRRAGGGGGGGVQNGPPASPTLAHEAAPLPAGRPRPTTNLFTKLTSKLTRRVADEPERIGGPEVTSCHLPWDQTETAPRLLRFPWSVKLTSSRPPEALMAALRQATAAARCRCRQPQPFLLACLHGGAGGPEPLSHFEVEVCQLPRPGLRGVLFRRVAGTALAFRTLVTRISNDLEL

[3] = target: T1, MAP/microtubule affinity-regulating kinase 4 (Homo sapiens); conditions: at 1 µM
[4] = target: Maternal embryonic leucine zipper kinase (Homo sapiens) (UniProt Q14680); conditions: at 0.1 µM
[5] = target: Maternal embryonic leucine zipper kinase (Homo sapiens) (UniProt Q14680); conditions: at 1 µM
[6] = target: MAP kinase-interacting serine/threonine-protein kinase 1 (Homo sapiens) (UniProt Q9BUB5); conditions: at 0.1 µM
[7] = target: MAP kinase-interacting serine/threonine-protein kinase 1 (Homo sapiens) (UniProt Q9BUB5); conditions: at 1 µM
[8] = target: MAP kinase-interacting serine/threonine-protein kinase 2 (Homo sapiens) (UniProt Q9HBH9); conditions: at 0.1 µM
[9] = target: MAP kinase-interacting serine/threonine-protein kinase 2 (Homo sapiens) (UniProt Q9HBH9); conditions: at 1 µM
[10] = target: Serine/threonine-protein kinase MARK2 (Homo sapiens) (UniProt Q7KZI7); conditions: at 0.1 µM
[11] = target: Serine/threonine-protein kinase MARK2 (Homo sapiens) (UniProt Q7KZI7); conditions: at 1 µM
[12] = target: PAS domain-containing serine/threonine-protein kinase (Homo sapiens) (UniProt Q96RG2); conditions: at 0.1 µM
[13] = target: PAS domain-containing serine/threonine-protein kinase (Homo sapiens) (UniProt Q96RG2); conditions: at 1 µM
[14] = target: Phosphorylase b kinase gamma catalytic chain, skeletal muscle/heart isoform (Homo sapiens) (UniProt Q16816); conditions: at 0.1 µM
[15] = target: Phosphorylase b kinase gamma catalytic chain, skeletal muscle/heart isoform (Homo sapiens) (UniProt Q16816); conditions: at 1 µM
[16] = target: T2, Phosphorylase b kinase gamma catalytic chain, liver/testis isoform (Homo sapiens) (UniProt P15735); conditions: at 0.1 µM
T2 sequence (whole entry): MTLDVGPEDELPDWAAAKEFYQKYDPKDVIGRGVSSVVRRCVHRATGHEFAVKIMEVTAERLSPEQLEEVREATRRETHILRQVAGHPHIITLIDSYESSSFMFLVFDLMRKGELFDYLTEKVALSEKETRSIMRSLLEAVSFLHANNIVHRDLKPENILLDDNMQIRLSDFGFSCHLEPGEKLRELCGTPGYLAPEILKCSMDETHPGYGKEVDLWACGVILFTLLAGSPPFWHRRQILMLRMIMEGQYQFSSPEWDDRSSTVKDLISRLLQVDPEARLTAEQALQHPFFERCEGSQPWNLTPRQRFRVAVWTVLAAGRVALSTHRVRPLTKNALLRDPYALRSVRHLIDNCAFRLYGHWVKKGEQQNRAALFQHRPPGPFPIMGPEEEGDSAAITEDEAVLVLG

[17] = target: T2, Phosphorylase b kinase gamma catalytic chain, liver/testis isoform (Homo sapiens); conditions: at 1 µM
[18] = target: Serine/threonine-protein kinase pim-1 (Homo sapiens) (UniProt P11309); conditions: at 0.1 µM
[19] = target: Serine/threonine-protein kinase pim-1 (Homo sapiens) (UniProt P11309); conditions: at 1 µM
[20] = target: Serine/threonine-protein kinase pim-2 (Homo sapiens) (UniProt Q9P1W9); conditions: at 0.1 µM;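 note: reported value is the mean percent inhibition of PIM2, measured in the GSK PKIS kinase inhibitor set screen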
Chain of Serine/threonine-protein kinase pim-2 (Homo sapiens) (Q9P1W9 whole entry, looked up): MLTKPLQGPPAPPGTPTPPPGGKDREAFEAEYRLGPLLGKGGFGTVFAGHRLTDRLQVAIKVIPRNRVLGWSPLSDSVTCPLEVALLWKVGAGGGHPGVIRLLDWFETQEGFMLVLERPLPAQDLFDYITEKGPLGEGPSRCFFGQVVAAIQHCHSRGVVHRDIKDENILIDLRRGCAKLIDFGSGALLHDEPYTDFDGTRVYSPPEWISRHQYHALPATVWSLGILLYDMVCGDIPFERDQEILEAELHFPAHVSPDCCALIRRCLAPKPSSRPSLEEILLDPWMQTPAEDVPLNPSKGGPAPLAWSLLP

Chain of MAP kinase-interacting serine/threonine-protein kinase 1 (Homo sapiens) (Q9BUB5 whole entry, looked up): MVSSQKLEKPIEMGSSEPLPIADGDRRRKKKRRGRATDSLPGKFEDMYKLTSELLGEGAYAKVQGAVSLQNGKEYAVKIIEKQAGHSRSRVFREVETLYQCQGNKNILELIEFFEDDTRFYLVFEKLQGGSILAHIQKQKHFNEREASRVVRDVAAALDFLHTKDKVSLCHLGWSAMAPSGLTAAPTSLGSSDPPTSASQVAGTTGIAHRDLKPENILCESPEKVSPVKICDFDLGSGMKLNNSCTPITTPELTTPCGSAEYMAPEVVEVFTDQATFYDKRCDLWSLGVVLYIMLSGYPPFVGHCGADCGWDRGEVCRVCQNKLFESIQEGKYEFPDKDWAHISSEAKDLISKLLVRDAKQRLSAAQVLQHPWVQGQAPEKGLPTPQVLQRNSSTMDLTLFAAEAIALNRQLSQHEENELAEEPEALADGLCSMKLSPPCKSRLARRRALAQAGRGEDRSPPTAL
Chain of MAP/microtubule affinity-regulating kinase 3 (Homo sapiens) (P27448 whole entry, looked up): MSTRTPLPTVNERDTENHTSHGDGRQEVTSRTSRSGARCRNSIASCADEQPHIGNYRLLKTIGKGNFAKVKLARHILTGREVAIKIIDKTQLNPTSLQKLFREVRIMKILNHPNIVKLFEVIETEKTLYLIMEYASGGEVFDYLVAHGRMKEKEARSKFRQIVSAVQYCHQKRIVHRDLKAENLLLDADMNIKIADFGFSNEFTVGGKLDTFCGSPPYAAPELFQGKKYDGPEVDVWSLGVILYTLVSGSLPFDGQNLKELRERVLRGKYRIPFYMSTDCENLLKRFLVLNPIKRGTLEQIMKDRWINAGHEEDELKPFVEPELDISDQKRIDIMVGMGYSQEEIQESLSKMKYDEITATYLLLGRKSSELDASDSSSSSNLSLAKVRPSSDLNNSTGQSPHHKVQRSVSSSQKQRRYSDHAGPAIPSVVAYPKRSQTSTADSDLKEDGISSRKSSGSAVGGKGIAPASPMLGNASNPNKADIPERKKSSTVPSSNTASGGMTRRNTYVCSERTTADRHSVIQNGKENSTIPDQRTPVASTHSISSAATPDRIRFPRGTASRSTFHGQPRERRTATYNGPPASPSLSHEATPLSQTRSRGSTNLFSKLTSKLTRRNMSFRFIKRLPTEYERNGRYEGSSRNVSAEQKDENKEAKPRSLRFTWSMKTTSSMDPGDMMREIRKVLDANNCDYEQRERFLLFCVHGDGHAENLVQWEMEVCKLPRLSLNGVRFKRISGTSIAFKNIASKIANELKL
Chain of Serine/threonine-protein kinase pim-1 (Homo sapiens) (P11309 whole entry, looked up): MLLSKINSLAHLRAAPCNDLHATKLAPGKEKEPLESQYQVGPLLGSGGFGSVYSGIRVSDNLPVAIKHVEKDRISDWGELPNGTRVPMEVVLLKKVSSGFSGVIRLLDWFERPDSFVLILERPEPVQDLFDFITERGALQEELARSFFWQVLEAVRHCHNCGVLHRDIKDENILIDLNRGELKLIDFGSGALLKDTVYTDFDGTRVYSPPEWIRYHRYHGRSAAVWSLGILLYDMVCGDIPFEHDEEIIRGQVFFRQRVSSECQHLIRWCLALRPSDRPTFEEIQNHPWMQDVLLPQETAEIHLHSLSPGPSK
Chain of PAS domain-containing serine/threonine-protein kinase (Homo sapiens) (Q96RG2 whole entry, the tested form may be a part, canonical isoform): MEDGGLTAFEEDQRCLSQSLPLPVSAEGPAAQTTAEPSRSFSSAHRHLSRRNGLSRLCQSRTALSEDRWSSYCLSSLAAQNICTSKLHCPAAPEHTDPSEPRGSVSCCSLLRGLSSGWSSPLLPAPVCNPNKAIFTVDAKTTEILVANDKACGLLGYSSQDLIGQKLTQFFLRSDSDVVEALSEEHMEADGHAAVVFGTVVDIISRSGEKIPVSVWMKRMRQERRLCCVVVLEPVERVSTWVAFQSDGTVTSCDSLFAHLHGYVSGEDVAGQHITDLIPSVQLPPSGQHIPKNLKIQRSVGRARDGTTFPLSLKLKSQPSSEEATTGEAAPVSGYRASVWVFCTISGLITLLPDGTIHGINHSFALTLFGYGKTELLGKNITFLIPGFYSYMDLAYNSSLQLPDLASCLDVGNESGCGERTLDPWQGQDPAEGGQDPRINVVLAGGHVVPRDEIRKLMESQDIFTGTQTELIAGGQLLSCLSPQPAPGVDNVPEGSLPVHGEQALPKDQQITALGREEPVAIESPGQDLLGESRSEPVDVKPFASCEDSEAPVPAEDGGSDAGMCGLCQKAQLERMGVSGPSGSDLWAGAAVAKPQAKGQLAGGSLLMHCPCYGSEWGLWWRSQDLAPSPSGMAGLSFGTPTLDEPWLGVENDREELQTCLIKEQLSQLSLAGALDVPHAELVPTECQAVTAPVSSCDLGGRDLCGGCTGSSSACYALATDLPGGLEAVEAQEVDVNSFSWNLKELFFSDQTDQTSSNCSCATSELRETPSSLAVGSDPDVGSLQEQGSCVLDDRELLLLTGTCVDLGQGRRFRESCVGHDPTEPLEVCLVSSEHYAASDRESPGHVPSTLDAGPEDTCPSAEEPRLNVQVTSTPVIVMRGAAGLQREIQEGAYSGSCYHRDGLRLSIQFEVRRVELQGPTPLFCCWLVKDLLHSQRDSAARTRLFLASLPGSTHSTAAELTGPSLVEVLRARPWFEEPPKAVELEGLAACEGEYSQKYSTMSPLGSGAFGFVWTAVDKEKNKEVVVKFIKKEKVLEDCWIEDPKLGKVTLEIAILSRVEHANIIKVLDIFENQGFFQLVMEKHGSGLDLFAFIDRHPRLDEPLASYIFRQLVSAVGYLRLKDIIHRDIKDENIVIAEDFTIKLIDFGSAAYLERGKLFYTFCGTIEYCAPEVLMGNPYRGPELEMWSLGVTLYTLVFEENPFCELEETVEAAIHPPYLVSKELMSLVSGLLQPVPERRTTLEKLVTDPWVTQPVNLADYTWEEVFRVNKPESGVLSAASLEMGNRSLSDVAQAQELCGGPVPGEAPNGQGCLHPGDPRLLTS
Chain of Phosphorylase b kinase gamma catalytic chain, skeletal muscle/heart isoform (Homo sapiens) (Q16816 whole entry, looked up, canonical isoform): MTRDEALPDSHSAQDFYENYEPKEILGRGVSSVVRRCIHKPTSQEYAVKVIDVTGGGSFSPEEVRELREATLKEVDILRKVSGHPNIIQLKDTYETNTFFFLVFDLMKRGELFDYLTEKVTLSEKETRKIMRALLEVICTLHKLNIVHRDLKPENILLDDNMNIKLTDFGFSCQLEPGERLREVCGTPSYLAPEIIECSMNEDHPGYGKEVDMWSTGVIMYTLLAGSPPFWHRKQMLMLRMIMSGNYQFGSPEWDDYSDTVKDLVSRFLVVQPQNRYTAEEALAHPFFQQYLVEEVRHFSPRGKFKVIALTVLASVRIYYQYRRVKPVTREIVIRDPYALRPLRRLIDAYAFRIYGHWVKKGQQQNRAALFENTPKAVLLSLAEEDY
Chain of Maternal embryonic leucine zipper kinase (Homo sapiens) (Q14680 whole entry, looked up): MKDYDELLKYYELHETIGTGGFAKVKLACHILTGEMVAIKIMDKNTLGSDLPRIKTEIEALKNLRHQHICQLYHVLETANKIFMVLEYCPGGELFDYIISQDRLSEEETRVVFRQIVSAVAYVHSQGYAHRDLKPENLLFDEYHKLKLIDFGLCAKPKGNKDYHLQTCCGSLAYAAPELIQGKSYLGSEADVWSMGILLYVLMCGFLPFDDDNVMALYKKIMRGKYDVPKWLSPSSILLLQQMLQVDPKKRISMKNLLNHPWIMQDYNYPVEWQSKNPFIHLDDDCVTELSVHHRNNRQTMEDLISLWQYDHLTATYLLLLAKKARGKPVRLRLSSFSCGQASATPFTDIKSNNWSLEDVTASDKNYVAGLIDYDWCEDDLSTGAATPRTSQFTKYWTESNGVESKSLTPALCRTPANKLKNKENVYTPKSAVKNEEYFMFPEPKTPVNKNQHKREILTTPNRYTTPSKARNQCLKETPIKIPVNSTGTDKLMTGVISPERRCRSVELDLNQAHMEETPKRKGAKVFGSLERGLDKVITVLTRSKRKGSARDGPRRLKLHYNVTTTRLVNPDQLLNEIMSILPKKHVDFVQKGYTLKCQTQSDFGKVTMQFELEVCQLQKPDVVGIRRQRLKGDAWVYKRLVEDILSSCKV
Chain of MAP kinase-interacting serine/threonine-protein kinase 2 (Homo sapiens) (Q9HBH9 whole entry, looked up): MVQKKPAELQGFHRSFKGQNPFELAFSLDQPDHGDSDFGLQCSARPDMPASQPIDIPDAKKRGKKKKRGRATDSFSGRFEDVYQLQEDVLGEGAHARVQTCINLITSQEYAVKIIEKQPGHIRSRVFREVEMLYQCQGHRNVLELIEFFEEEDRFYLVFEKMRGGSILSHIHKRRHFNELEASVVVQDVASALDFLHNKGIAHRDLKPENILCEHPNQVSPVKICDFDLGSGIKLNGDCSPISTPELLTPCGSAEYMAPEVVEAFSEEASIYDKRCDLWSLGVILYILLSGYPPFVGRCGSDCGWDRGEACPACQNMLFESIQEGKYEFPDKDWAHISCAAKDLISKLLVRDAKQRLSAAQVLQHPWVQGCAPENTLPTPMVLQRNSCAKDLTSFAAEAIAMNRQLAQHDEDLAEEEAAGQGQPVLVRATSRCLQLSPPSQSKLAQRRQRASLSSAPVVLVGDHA

COc1ccc(Nc2ncc(-c3ccccc3)o2)cc1OC
inhibition [1]: 26.7% | inhibition [2]: 2.3% | inhibition [3]: 19.4% | inhibition [4]: 0.74% | inhibition [5]: 8.76% | inhibition [6]: 2.58% | inhibition [7]: 28.8% | inhibition [8]: 4.65% | inhibition [9]: 26.1% | inhibition [10]: 1.48% | inhibition [11]: 16.8% | inhibition [12]: 0.54% | inhibition [13]: 0.81% | inhibition [14]: 5.28% | inhibition [15]: 28.9% | inhibition [16]: 0.22% | inhibition [17]: 2.01% | inhibition [18]: 1.41% | inhibition [19]: 2.22% | inhibition [20]: 1.11%

CN(c1ccc(NC(=O)NCCN2CCOCC2)cc1)c1ccnc(Nc2ccc(CS(C)(=O)=O)cc2)n1
inhibition [1]: 9.85% | inhibition [2]: 1.24% | inhibition [3]: 5.47% | inhibition [4]: 2.36% | inhibition [5]: 7.07% | inhibition [6]: 2.87% | inhibition [7]: 8.84% | inhibition [8]: 2.32% | inhibition [9]: 9.63% | inhibition [10]: 0.88% | inhibition [11]: 2.47% | inhibition [12]: 0.41% | inhibition [13]: 2.08% | inhibition [14]: 2.5% | inhibition [15]: 5.5% | inhibition [16]: 2.91% | inhibition [17]: 6.71% | inhibition [18]: 0.61% | inhibition [19]: -0.22% | inhibition [20]: 0.04%

CN1CCC(n2cnc(-c3ccc(F)cc3)c2-c2ccnc(NCCO)n2)CC1
inhibition [1]: 6.04% | inhibition [2]: 0.86% | inhibition [3]: 2.05% | inhibition [4]: 2.15% | inhibition [5]: 5.49% | inhibition [6]: 4.71% | inhibition [7]: 15.9% | inhibition [8]: 2.63% | inhibition [9]: 8.42% | inhibition [10]: -0.26% | inhibition [11]: -0.08% | inhibition [12]: 0.82% | inhibition [13]: 0.93% | inhibition [14]: 2.34% | inhibition [15]: 5.88% | inhibition [16]: 4.56% | inhibition [17]: 7.31% | inhibition [18]: 0.34% | inhibition [19]: 1.55% | inhibition [20]: 0.95%

O=C(O[C@H]1CN[C@H](C#Cc2cc3ncnc(Nc4ccc5c(cnn5Cc5ccccc5)c4)c3s2)C1)N1CCOCC1
inhibition [1]: 2.28% | inhibition [2]: 0.43% | inhibition [3]: 2.44% | inhibition [4]: -2.54% | inhibition [5]: -1.35% | inhibition [6]: 1.01% | inhibition [7]: 9.35% | inhibition [8]: 0.04% | inhibition [9]: 11.5% | inhibition [10]: -1.65% | inhibition [11]: 1.58% | inhibition [12]: 1.66% | inhibition [13]: 0.95% | inhibition [14]: 2.11% | inhibition [15]: 6.5% | inhibition [16]: -0.83% | inhibition [17]: -1.47% | inhibition [18]: -1.14% | inhibition [19]: -0.83% | inhibition [20]: -0.43%

Cc1cc(O)cc(C)c1/C=C/c1cncc(C(=O)OC(C)(C)C)c1
inhibition [1]: 1.89% | inhibition [2]: 0.38% | inhibition [3]: 0.19% | inhibition [4]: 3.07% | inhibition [5]: 5.89% | inhibition [6]: 4.59% | inhibition [7]: 16.7% | inhibition [8]: 1.84% | inhibition [9]: 9.67% | inhibition [10]: 0.13% | inhibition [11]: 1.18% | inhibition [12]: -0.08% | inhibition [13]: 0.02% | inhibition [14]: 3.95% | inhibition [15]: -7.1% | inhibition [16]: 3.11% | inhibition [17]: 1.25% | inhibition [18]: 0.18% | inhibition [19]: 0.23% | inhibition [20]: 0.32%

O=C(O[C@H]1CN[C@H](C#Cc2cc3ncnc(Nc4ccc(OCc5cccc(F)c5)c(Cl)c4)c3s2)C1)N1CCOCC1
inhibition [1]: 10.1% | inhibition [2]: 1.79% | inhibition [3]: 0.94% | inhibition [4]: 3.76% | inhibition [5]: 4.67% | inhibition [6]: 4.6% | inhibition [7]: 11.4% | inhibition [8]: 5.13% | inhibition [9]: 13.2% | inhibition [10]: 6.4% | inhibition [11]: -1.51% | inhibition [12]: 0.31% | inhibition [13]: 0.78% | inhibition [14]: 6.72% | inhibition [15]: 7.76% | inhibition [16]: 7.04% | inhibition [17]: 9.85% | inhibition [18]: 0.79% | inhibition [19]: 0.58% | inhibition [20]: -0.36%

CS(=O)(=O)CCNCc1ccc(-c2ccc3ncnc(Nc4ccc(OCc5cccc(C(F)(F)F)c5)cc4)c3c2)o1
inhibition [1]: 3.96% | inhibition [2]: 1.47% | inhibition [3]: 2.54% | inhibition [4]: 3.5% | inhibition [5]: 11.4% | inhibition [6]: 2.34% | inhibition [7]: 6.48% | inhibition [8]: 0.53% | inhibition [9]: 5.47% | inhibition [10]: 0.72% | inhibition [11]: 5.07% | inhibition [12]: -1.03% | inhibition [13]: -1.02% | inhibition [14]: 2.44% | inhibition [15]: 4.94% | inhibition [16]: 5.95% | inhibition [17]: 4.97% | inhibition [18]: 1.96% | inhibition [19]: 3.18% | inhibition [20]: -0.68%
